Tb PYK inh – qHTS of Trypanosoma Brucei Inhibitors; actives 0.12% (n = 410,000); TbPYK enzyme, Kinase-Glo Plus ATP luminescence, 45 min; pyruvate kinase (Trypanosoma brucei), Q57TT1; Potency, µM (doses to about 76.8 µM), inactives show top-dose activity, negative = inhibition, hits mostly inhibitors; further: potency means the concentration at half of the fitted maximal effect; on the % scale 0 is the no-effect control and ±100 the full control effect; nearly all actives have a fitted effect of over 50% in size
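Glycolytic pyruvate kinase of T. brucei was incubated with substrate, test compound and 130 uM ADP for 45 minutes at room temperature. Luminescent Kinase-Glo Plus signal was measured after 10 minutes.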
LmPK inhibitor – qHTS Assay for Inhibitors of Leishmania Mexicana Pyruvate Kinase (LmPK). purified LmPK, Kinase-Glo ATP luminescence, 1 h. Potency, µM (series often up to 57.5 µM), without a hit: top-dose activity change, negative = inhibition, actives largely listed as inhibitors. Q27686. AID 1721, 2009. actives 0.37% (n = 290,000); further: potency means the concentration at half of the fitted maximal effect; on the % scale 0 is the no-effect control and ±100 the full control effect
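qHTS format; LmPK 0.1 nM; substrates PEP 0.5 mM and ADP 0.1 mM. One-hour room-temperature incubation, then coupled luciferase luminescence; 0.5 nM enzyme wells mark activation.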
CHX counter – Cycloheximide Counterscreen for Small Molecule Inhibitors of Shiga Toxin; cell reporter, cycloheximide protein synthesis inhibition counterscreen; max response, %; actives 12% (n = 300,000); in the data active means max response mostly above about 13%, no sharp cut-off; inactive means mostly below about 14%; further: read at 38.3 µM for the half of the compounds with a filed dose; 0% is about no effect
Giardia FBPA inh – qHTS Assay for Inhibitors of Fructose-1,6-bisphosphate Aldolase from Giardia Lamblia; Potency, µM (top dose mostly 59.6 µM), for the others: at the highest dose activity, negative = inhibition, hits mostly inhibitors; actives 0.71% (n = 290,000); purified Giardia FBPA; further: potency means the concentration at half of the fitted maximal effect; on the % scale 0 is the no-effect control and ±100 the full control effect; nearly all actives have a fitted effect of over 55% in size
Target sequence (A8B2U2 whole entry, looked up): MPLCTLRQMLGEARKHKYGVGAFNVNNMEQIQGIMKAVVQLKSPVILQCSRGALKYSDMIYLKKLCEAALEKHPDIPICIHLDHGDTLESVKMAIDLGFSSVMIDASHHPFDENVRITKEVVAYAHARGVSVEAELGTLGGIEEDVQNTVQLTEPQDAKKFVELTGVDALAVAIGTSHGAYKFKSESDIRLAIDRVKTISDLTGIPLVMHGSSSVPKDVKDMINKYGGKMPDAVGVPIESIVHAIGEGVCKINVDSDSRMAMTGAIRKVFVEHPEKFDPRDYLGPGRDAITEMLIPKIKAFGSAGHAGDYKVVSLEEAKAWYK
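40 nM FBPA preincubated 10 min at RT with compound (up to 57.5 uM final), then substrate plus GAPDH/TPI/NAD/arsenate coupling and diaphorase/resazurin added. Fluorescence read after 20 min at RT, 525/598 nm.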
RE007 growth inh – qHTS Assay for Inhibitors of the HIV-1 protein Vpr | Potency, µM (titrated, usually from 92.2 µM), for the others: at the highest dose activity change, negative = less growth, actives largely listed as inhibitors | actives 0.21% (n = 360,000) | S. pombe RE007 Vpr strain, BacTiter-Glo ATP luminescence, 24 h | AID 651644, 2012; active means well fitted falling curve with a large enough effect; inconclusive means small, poorly fitted or top-dose-only effect; inactive means no such curve, though single readings can be large or run the other way; further: potency means the concentration at half of the fitted maximal effect; on the % scale 0 is the no-effect control and ±100 the full control effect; nearly all actives have a fitted effect of over 50% in size
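Fission yeast RE007 carrying one integrated HIV-1 vpr copy, seeded at OD 0.01 in PMG+AL medium with 23 nL pinned compound. Grown 24 h at 30 degrees; viability read by BacTiter-Glo luminescence after 5 min.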
Shiga toxin inh – A qHTS for Small Molecule Inhibitors of Shiga Toxin; Vero cells, Shiga toxin protein synthesis inhibition reporter; inhibition, % at 38.7 µM; actives 9.2% (n = 290,000); AID 2315, 2010; in the data active means inhibition mostly above about 28%, no sharp cut-off; inactive means mostly below about 43%; further: 0% is about no effect
* marks the source's active call; other numbers are inactive results; i = inactive; ? = inconclusive; . = no result shown; + = active, no number; [ ] = dose if it differs, or a comment. Only a selection was taken, and hits are over-represented in it overall. Unless noted, the call rests on the fitted dose curve; in most records, active means well fitted curve in the direction sought with a large enough effect; inconclusive means small, poorly fitted or top-dose-only effect, or another doubt; inactive means no such curve, though single readings can be large; an effect the other way counts as inactive or inconclusive.

SMILES	Tb PYK inh	LmPK inhibitor	CHX counter	Giardia FBPA inh	RE007 growth inh	Shiga toxin inh
O=C(Nc1ccc(Cl)cc1Cl)c1cc(S(=O)(=O)NCc2ccc3c(c2)OCO3)ccc1F	2%	.	.	.	.	.
CCOC(=O)c1c(NC(=O)c2ccc(S(=O)(=O)N(C)C3CCCCC3)cc2)sc2c1CCN(C(C)C)C2	-5%	.	.	.	.	.
COc1cc(/C=N/Nc2ccccc2)ccc1OC(=O)c1cccs1	-11%	0%	35*	-9%	122%	61
COc1ccc(NC(=O)c2ccccc2C)c(OC)c1	1%	2%	24	0%	10%	19
CCOC(=O)C1CCCN(c2nc3ccccc3nc2C(C#N)C(=O)OCCOC)C1 (configuration not stated)	6%	8%	-1	-23%	5%	-6
C=C(C)C1CC=C(C)CC1 (configuration not stated)	0%	.	.	.	.	.
O=[N+]([O-])c1ccc2c(c1)N([O-])C1(CCCCC1)[N+]2=O	?	-28%	0	7.9µM*	5%	19
CC(C)c1ccc(C(O)c2nc3ccccc3n2C)cc1 (configuration not stated)	-5%	0%	9	1%	2%	22
O=C(CC1CC2CCC1C2)NCc1cccs1 (configuration not stated)	3%	-3%	15*	5%	0%	52
Cc1occc1C(=O)NNC1=CC(=O)CC(C)(C)C1	-8%	-1%	-3	0%	7%	25
COc1cccc(COc2ccc3c(C)cc(=O)oc3c2)c1	-4%	-6%	31*	0%	4%	79*
CCOc1ccccc1NC(=O)Cc1noc2ccc(C)cc12	-3%	.	.	.	.	.
O=C(CCC(=O)c1ccc(F)cc1)Nc1cccc(Br)c1	-5%	-3%	5	-3%	-19%	-1
COc1ccc(-c2cc(C(=O)Nc3c(F)cc(F)cc3Br)no2)cc1	0%	5%	16*	-3%	8%	67*
O=S(=O)(Nc1ccc2c(c1)OCCO2)c1cccc2nsnc12	-1%	5%	49*	-9%	9%	77*
Oc1ccc(Cl)cc1-c1cc(-c2cccc(Br)c2)n[nH]1	-5%	2%	42*	5%	-14%	79*
O=C(c1cccc(F)c1F)N1CCCc2ccccc21	-3%	1%	6	-6%	-13%	.
Cc1ccnc(NC(=S)NC(=O)/C=C/c2ccc(Cl)cc2)c1	-10%	3%	26*	6%	-2%	26*
O=C(NCc1ccccc1)c1cccc(NC(=O)C2CCCC2)c1	6%	.	.	.	7%	.
CSc1nc2ccc(NC(=O)C3=NNC(=O)CC3)cc2s1	2%	-3%	16*	-6%	11%	47
O=C(NCc1ccco1)c1ccc2c(c1)C(=O)c1ccccc1-2	-6%	-3%	19*	-6%	-17%	67*
O=S(=O)(c1ccc(F)cc1)N1CCC2(CC1)OCCN2S(=O)(=O)c1cccs1	-1%	.	.	.	-4%	.
CN(C)S(=O)(=O)c1cccc(NC(=S)NC2CCCCC2)c1	-3%	6%	-1	-7%	7%	-11
NC(=S)Nc1cnc2ccccc2c1	-5%	3%	27*	-6%	4%	56*
CNC(C)[C@@H](O)c1ccc(O)cc1 (some centres not stated)	2%	.	.	.	.	.
SMILES	Tb PYK inh	LmPK inhibitor	CHX counter	Giardia FBPA inh	RE007 growth inh	Shiga toxin inh
COc1cc(Cl)ccc1OCc1cc(C(=O)NC(C)Cc2cnccn2)no1 (configuration not stated)	-2%	-4%	42*	.	-6%	70*
CO/N=C(/C(=O)N[C@@H]1C(=O)N2C(C(=O)O)=C(CSc3nc(C)c(CC(=O)O)s3)CS[C@H]12)c1csc(N)n1	1%	.	.	.	.	.
COc1ccc(-c2cn3cc(C)ccc3n2)cc1F	6%	-27%	16*	?	-28%	15
COc1ccc(C)cc1NC(=O)c1cc2c(s1)CCC2	-7%	2%	20*	-7%	.	56
COc1ccc(-c2cc(C(=O)NN)[nH]n2)cc1	-1%	-4%	22*	3%	-2%	+
CC(C)C(=O)Nc1ccc(NC(=O)c2cc3ccccc3o2)cc1	-9%	0%	19*	1%	-3%	62*
CCCC[C@]12Cc3cc(OC)c(OC)cc3C(O1)c1c(cc(-c3ccccc3)oc1=O)O2	.	-5%[11.5 µM]	-1	13%[12.9 µM]	.	i
COc1cccc([C@@H]2Oc3ccc(Br)cc3C(=O)[C@H]2OC(=O)Nc2ccc(OC(F)F)cc2)c1	.	.	.	-4%	.	.
Cc1ccnc2nc(C(=O)Nc3nnc(CC(C)C)s3)nn12	-6%	1%	9	-23%	-7%	25
CCn1c(SCc2ccc(C(=O)Nc3nccs3)cc2)nnc1-c1ccc(N)cc1	2%	-4%	20*	0%	-5%	46
COC(=O)c1ccc(NC(=O)CCOc2ccccc2)cc1	3%	-4%	22*	3%	-25%	37
Cc1ccc(C(=O)Nc2cccnc2Cl)cc1Cl	0%	-2%	35*	13%	33%	.
c1ccc(-c2nnc(CSc3ccc4c(c3)OCCO4)o2)cc1	1%	2%	19*	0%	-24%	29*
Cc1csc(NC(=O)c2cc(=O)[nH]c3ccccc23)n1	1%	-1%	-2	6%	-3%	-3
Cc1ccc(-c2nn(-c3ccccc3)cc2C(=O)Nc2ccc(C(=O)O)cc2)cc1	-10%	-3%	21*	25%	-20%	48*
O=S(=O)(NCc1nc2cccnc2n1Cc1ccc(F)cc1)c1ccc(Cl)s1	-8%	.	.	.	.	.
Cc1cccc(-n2c(-c3csc(C)c3)n[nH]c2=S)c1	?	4.5µM*	-2	4%	5%	-17
O=C(N/N=C/C1CCCCC1)c1cc(Cl)ccc1O	-11%	2%	13	-26%	?	45*
CCc1ccc(NC(=O)c2sccc2-n2cccc2)cc1	3%	3%	19*	-7%	-19%	55
COc1ccc([C@H]2C[C@@H](n3cc(COC(=O)c4ccccc4)nn3)[C@H](O)CN2Cc2cccs2)cc1	1%	.	.	.	-6%	.

Compound activity (PubChem)
